# Laboratory results as given in PubChem BioAssay (NCATS).
# Calls of active or inactive are those of the source. Calls come from the whole dose curve.
# Conditions: Ebola virus entry cell assay, ratio channel
Structure (SMILES),AC50,outcome
CCN(CC)CCCC(C)Nc1ccnc2cc(Cl)ccc12 (stereo not drawn),2.82 µM (active),–
C[C@](N)(Cc1ccc(O)c(O)c1)C(=O)O,–,inactive
CCC[C@H](N[C@@H](C)C(=O)N1[C@H](C(=O)O)C[C@@H]2CCCC[C@@H]21)C(=O)OCC,–,inactive
Fc1ccc([C@@H]2CCNC[C@H]2COc2ccc3c(c2)OCO3)cc1,5.01 µM (active),–
CCCC(CCC)C(=O)O,–,inactive
N[C@@H](Cc1cc(I)c(Oc2cc(I)c(O)c(I)c2)c(I)c1)C(=O)O,–,inactive
CN(C)CCC[C@@]1(c2ccc(F)cc2)OCc2cc(C#N)ccc21,–,inactive
Cc1ccnc2c1NC(=O)c1cccnc1N2C1CC1,–,inactive
O=C1Cc2cc(CCN3CCN(c4nsc5ccccc45)CC3)c(Cl)cc2N1,15.8 µM (active),–
COc1c(C)c2c(c(O)c1C/C=C(\C)CCC(=O)OCCN1CCOCC1)C(=O)OC2,3.98 µM (active),–
CNCC[C@H](Oc1cccc2ccccc12)c1cccs1,10 µM (active),–
C[C@]12CC[C@@H]3c4ccc(O)cc4C[C@@H](CCCCCCCCCS(=O)CCCC(F)(F)C(F)(F)F)[C@H]3[C@@H]1CC[C@@H]2O (stereo partly drawn),2 µM (active),–
CCC1(c2ccccc2)C(=O)NCNC1=O,–,inactive
CC(C)NC[C@@H](O)COc1ccc(CC(N)=O)cc1,–,inactive
COc1ccc(-c2cc(=S)ss2)cc1,–,inactive
O[C@@H](CNC[C@H](O)[C@H]1CCc2cc(F)ccc2O1)[C@@H]1CCc2cc(F)ccc2O1,5.01 µM (active),–
Cc1cc(C)cc(OCC2CNC(=O)O2)c1 (stereo not drawn),–,inactive
CCOC(=O)C1=C(C)NC(C)=C(C(=O)OC)C1c1cccc(Cl)c1Cl (stereo not drawn),–,inactive
CCN(C)C(=O)Oc1cccc([C@H](C)N(C)C)c1,–,inactive
CCCCc1oc2ccc(NS(C)(=O)=O)cc2c1C(=O)c1ccc(OCCCN(CCCC)CCCC)cc1,3.16 µM (active),–
CCOC(=O)c1ncn2c1CN(C)C(=O)c1cc(F)ccc1-2,–,inactive
CN1CCc2cccc3c2[C@H]1Cc1ccc(O)c(O)c1-3,–,inactive
CC(S)C(=O)NCC(=O)O (stereo not drawn),–,inactive
